Records with an inconclusive call do not appear. Activity calls are given as the source filed them. Calls follow the shape of the dose curve; as a rule, active = well fitted curve in the direction sought with a large enough effect; inconclusive = small, poorly fitted or top-dose-only effect, or another doubt; inactive = no such curve, though single readings can be large; an effect the other way counts as inactive or inconclusive.
How the values were obtained:
[1] = Quantitative High-Throughput drug screen in 47 multiple myeloma cell lines against the NCATS MIPE library collection: KHM11_PLB cell viability assay (AID 1918962); details: KHM11 myeloma cell viability, CellTiter-Glo ATP luminescence, 48 h; series mostly up to 45.8 µM; also: nearly all actives have a fitted effect of over 35% in size
Method in brief: (§1)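 Inhibition of cell viability is measured here. Each line was plated at 500 cells per well, treated with MIPE 4.0 drugs, kept 48 hours at 37C, then assayed for ATP content by CellTiter-Glo luminescence.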

[2] = Quantitative High-Throughput drug screen in 47 multiple myeloma cell lines against the NCATS MIPE library collection: JIM3_ECACC cell viability assay (AID 1918963; also: nearly all actives have a fitted effect of over 35% in size); details: JIM3 myeloma viability, CellTiter-Glo ATP, 48 h; series mostly up to 45.8 µM
Method in brief: as §1

[3] = Quantitative High-Throughput drug screen in 47 multiple myeloma cell lines against the NCATS MIPE library collection: JIM1_ECACC cell viability assay (AID 1918964); details: JIM1 myeloma viability, CellTiter-Glo ATP luminescence, 48 h; series mostly up to 45.8 µM
Method in brief: (§2)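 Myeloma cell lines, 500 cells per well, exposed to MIPE 4.0 library compounds for 48 h at 37C, 5% CO2. Viability from ATP by CellTiter-Glo luminescence; normalised to DMSO (100%) and media-only (0%) wells.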

[4] = Quantitative High-Throughput drug screen in 47 multiple myeloma cell lines against the NCATS MIPE library collection: INA6_PLB cell viability assay (AID 1918965; also: nearly all actives have a fitted effect of over 55% in size); details: INA6 myeloma viability, CellTiter-Glo ATP luminescence, 48 h; series mostly up to 45.8 µM
Method in brief: (§3)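 qHTS of the MIPE 4.0 collection: 500 myeloma cells/well, 48 h drug exposure at 37C in 5% CO2, then CellTiter-Glo for 5 min at room temperature before luminescence reading.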

[5] = Quantitative High-Throughput drug screen in 47 multiple myeloma cell lines against the NCATS MIPE library collection: H1112_PLB cell viability assay (AID 1918967; also: nearly all actives have a fitted effect of over 30% in size); details: H1112 myeloma cells viability, ATP luminescence, 48 h; series mostly up to 45.8 µM
Method in brief: as §2

[6] = Quantitative High-Throughput drug screen in 47 multiple myeloma cell lines against the NCATS MIPE library collection: Karpas25_ECACC cell viability assay (AID 1918968; also: nearly all actives have a fitted effect of over 35% in size); details: Karpas25 myeloma viability, CellTiter-Glo ATP, 48 h; series mostly up to 45.8 µM
Method in brief: as §2

[7] = Quantitative High-Throughput drug screen in 47 multiple myeloma cell lines against the NCATS MIPE library collection: KMS12BM_JCRB cell viability assay (AID 1918971); details: KMS12BM myeloma viability, CellTiter-Glo ATP, 48 h; series mostly up to 45.8 µM; also: nearly all actives have a fitted effect of over 35% in size
Method in brief: (§4)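 Steps: seed 500 cells per well; pin-transfer MIPE 4.0 library; incubate 48 h at 37C, 5% CO2, humidified; add CellTiter-Glo, 5 min room temperature; read luminescence.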

[8] = Quantitative High-Throughput drug screen in 47 multiple myeloma cell lines against the NCATS MIPE library collection: KMS12PE_JCRB cell viability assay (AID 1918972); details: KMS12PE myeloma viability, CellTiter-Glo ATP, 48 h; series mostly up to 45.8 µM; also: nearly all actives have a fitted effect of over 30% in size
Method in brief: as §3

[9] = Quantitative High-Throughput drug screen in 47 multiple myeloma cell lines against the NCATS MIPE library collection: MM1S_ATCC cell viability assay (AID 1918980); details: MM1S myeloma viability, CellTiter-Glo ATP luminescence, 48 h; series mostly up to 45.8 µM; also: nearly all actives have a fitted effect of over 45% in size
Method in brief: (§5)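 Viability after 48 h drug exposure was measured as ATP-dependent luminescence. Cells, 500 per well, sat at 37 °C under 5% CO2; DMSO wells set 100%, media-only wells 0%.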

[10] = Quantitative High-Throughput drug screen in 47 multiple myeloma cell lines against the NCATS MIPE library collection: MM1R_ATCC cell viability assay (AID 1918981); details: MM1R multiple myeloma cells, CellTiter-Glo viability, 48 h; series mostly up to 45.8 µM; also: nearly all actives have a fitted effect of over 35% in size
Method in brief: as §5

[11] = Quantitative High-Throughput drug screen in 47 multiple myeloma cell lines against the NCATS MIPE library collection: KMS27_JCRB cell viability assay (AID 1918970); details: KMS27 myeloma cells, CellTiter-Glo ATP viability, 48 h; series mostly up to 45.8 µM; also: nearly all actives have a fitted effect of over 30% in size
Method in brief: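 Luminescent ATP read-out (CellTiter-Glo, 5 min at room temperature) after 48 h compound exposure of 500 KMS27_JCRB cells per well; DMSO wells define full viability and media-only wells zero.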

[12] = Quantitative High-Throughput drug screen in 47 multiple myeloma cell lines against the NCATS MIPE library collection: KMS26_JCRB cell viability assay (AID 1918975); details: KMS26 myeloma cells viability, CellTiter-Glo ATP, 48 h; series mostly up to 45.8 µM; also: nearly all actives have a fitted effect of over 45% in size
Method in brief: as §4

[13] = Quantitative High-Throughput drug screen in 47 multiple myeloma cell lines against the NCATS MIPE library collection: NCIH929_DSMZ cell viability assay (AID 1918978); details: NCI-H929 myeloma viability, CellTiter-Glo ATP, 48 h; series mostly up to 45.8 µM; also: nearly all actives have a fitted effect of over 35% in size
Method in brief: as §5

[14] = Quantitative High-Throughput drug screen in 47 multiple myeloma cell lines against the NCATS MIPE library collection: OCIMY1_PLB cell viability assay (AID 1918979); details: OCI-MY1 myeloma viability, CellTiter-Glo ATP, 48 h; series mostly up to 45.8 µM; also: nearly all actives have a fitted effect of over 35% in size
Method in brief: as §5

[15] = Quantitative High-Throughput drug screen in 47 multiple myeloma cell lines against the NCATS MIPE library collection: JJN3_DSMZ cell viability assay (AID 1918966; also: nearly all actives have a fitted effect of over 50% in size); details: JJN3 myeloma cells viability, CellTiter-Glo ATP, 48 h; series mostly up to 45.8 µM
Method in brief: as §2

[16] = Quantitative High-Throughput drug screen in 47 multiple myeloma cell lines against the NCATS MIPE library collection: KMS20_JCRB cell viability assay (AID 1918973); details: CellTiter-Glo ATP, 48 h; series mostly up to 45.8 µM; also: nearly all actives have a fitted effect of over 45% in size
Method in brief: as §2

[17] = Quantitative High-Throughput drug screen in 47 multiple myeloma cell lines against the NCATS MIPE library collection: LP1_DSMZ cell viability assay (AID 1918982); details: LP1 myeloma viability, CellTiter-Glo ATP luminescence, 48 h; series mostly up to 45.8 µM; also: nearly all actives have a fitted effect of over 35% in size
Method in brief: as §5

[18] = Quantitative High-Throughput drug screen in 47 multiple myeloma cell lines against the NCATS MIPE library collection: MOLP8_DSMZ cell viability assay (AID 1918977); details: MOLP8 myeloma viability, CellTiter-Glo ATP luminescence, 48 h; series mostly up to 45.8 µM; also: nearly all actives have a fitted effect of over 45% in size
Method in brief: as §5

[19] = Quantitative High-Throughput drug screen in 47 multiple myeloma cell lines against the NCATS MIPE library collection: MMM1_PLB cell viability assay (AID 1918976); details: MMM1 myeloma cells viability, CellTiter-Glo, 48 h; series mostly up to 45.8 µM; also: nearly all actives have a fitted effect of over 35% in size
Method in brief: as §5
Potency is read from the fitted curve at half-maximal effect.

SMILES: COc1ccc(C2CC(c3ccccc3)=NN2c2ccc(S(N)(=O)=O)cc2)cc1 (configuration not stated)
- Potency [1]: inactive
- Potency [2]: 18.7 µM (active)
- Potency [3]: 14.8 µM (active)
- Potency [4]: 23.5 µM (active)
- Potency [5]: 14.8 µM (active)
- Potency [6]: 16.6 µM (active)
- Potency [7]: 18.7 µM (active)
- Potency [8]: 11.8 µM (active)
- Potency [9]: 23.5 µM (active)
- Potency [10]: 16.6 µM (active)

SMILES: N#CC(=C(N)Sc1ccccc1N)C(C#N)=C(N)Sc1ccccc1N
- Potency [1]: 0.662 µM (active)
- Potency [2]: 18.7 µM (active)
- Potency [3]: 16.6 µM (active)
- Potency [4]: 16.6 µM (active)
- Potency [6]: 8.33 µM (active)
- Potency [11]: 18.7 µM (active)
- Potency [7]: inactive
- Potency [8]: 23.5 µM (active)
- Potency [12]: 1.32 µM (active)
- Potency [13]: 14.8 µM (active)
- Potency [14]: inactive
- Potency [10]: 1.18 µM (active)

SMILES: Cc1ccc(C(=O)Nc2cccc(C(F)(F)F)c2)cc1Nc1nc(-c2cccnc2)nc2c1cnn2C
- Potency [1]: 13.2 µM (active)
- Potency [2]: 10.5 µM (active)
- Potency [3]: inactive
- Potency [4]: 11.8 µM (active)
- Potency [15]: 18.7 µM (active)
- Potency [5]: 14.8 µM (active)
- Potency [6]: 13.2 µM (active)
- Potency [11]: inactive
- Potency [7]: 13.2 µM (active)
- Potency [8]: inactive
- Potency [16]: 8.33 µM (active)
- Potency [13]: 14.8 µM (active)
- Potency [14]: 16.6 µM (active)
- Potency [9]: 18.7 µM (active)
- Potency [10]: 18.7 µM (active)
- Potency [17]: 16.6 µM (active)

SMILES: CC(C)OC(=O)CCCC=CC[C@@H]1[C@H](C=C[C@@H](O)COc2cccc(C(F)(F)F)c2)[C@H](O)C[C@@H]1O
- Potency [1]: 23.5 µM (active)
- Potency [2]: 20.9 µM (active)
- Potency [3]: inactive
- Potency [4]: 11.8 µM (active)
- Potency [5]: 18.7 µM (active)
- Potency [6]: 16.6 µM (active)
- Potency [8]: inactive
- Potency [18]: 26.4 µM (active)
- Potency [13]: 18.7 µM (active)
- Potency [17]: 14.8 µM (active)

SMILES: CCCCCN(C)CCC(O)(P(=O)(O)O)P(=O)(O)O
- Potency [1]: inactive
- Potency [2]: inactive
- Potency [3]: inactive
- Potency [4]: inactive
- Potency [5]: inactive
- Potency [6]: inactive
- Potency [13]: inactive
- Potency [14]: inactive
- Potency [9]: inactive
- Potency [17]: inactive

SMILES: CC=CC(=O)N(CC)c1ccccc1C
- Potency [1]: inactive
- Potency [2]: inactive
- Potency [3]: inactive
- Potency [4]: inactive
- Potency [5]: inactive
- Potency [6]: inactive
- Potency [11]: inactive
- Potency [7]: inactive
- Potency [8]: inactive
- Potency [16]: inactive
- Potency [18]: 0.0418 µM (active)
- Potency [13]: inactive
- Potency [14]: inactive
- Potency [9]: 6.62 µM (active)
- Potency [10]: inactive
- Potency [17]: inactive

SMILES: O=C(Nc1ccccc1-c1cn2c(CN3CCNCC3)csc2n1)c1cnc2ccccc2n1
- Potency [1]: 8.33 µM (active)
- Potency [2]: 33.2 µM (active)
- Potency [3]: 2.96 µM (active)
- Potency [4]: 9.35 µM (active)
- Potency [15]: 9.35 µM (active)
- Potency [5]: 9.35 µM (active)
- Potency [6]: 5.9 µM (active)
- Potency [11]: inactive
- Potency [7]: 10.5 µM (active)
- Potency [8]: inactive
- Potency [16]: 2.96 µM (active)
- Potency [12]: 9.35 µM (active)
- Potency [19]: 10.5 µM (active)
- Potency [18]: 9.35 µM (active)
- Potency [13]: 7.43 µM (active)
- Potency [14]: 16.6 µM (active)
- Potency [9]: 23.5 µM (active)
- Potency [10]: 20.9 µM (active)
- Potency [17]: 23.5 µM (active)

SMILES: CCC(CC)[C@H](NC(C)=O)[C@@H]1[C@H](O)[C@@H](C(=O)O)C[C@@H]1N=C(N)N
- Potency [1]: inactive
- Potency [2]: inactive
- Potency [4]: inactive
- Potency [15]: inactive
- Potency [5]: inactive
- Potency [6]: inactive
- Potency [11]: inactive
- Potency [13]: inactive
- Potency [14]: inactive
- Potency [17]: inactive

SMILES: N#C[C@H]1C[C@H]2C[C@@H]2N1C(=O)[C@@H](N)C12CC3CC(CC(O)(C3)C1)C2
- Potency [1]: inactive
- Potency [2]: inactive
- Potency [3]: inactive
- Potency [8]: inactive
- Potency [19]: 1.48 µM (active)
- Potency [13]: inactive
- Potency [14]: inactive
- Potency [9]: 4.18 µM (active)
- Potency [17]: inactive

SMILES: Cc1c(NC(=O)c2ccc(C(C)(C)C)cc2)cccc1-c1cn(C)c(=O)c(Nc2ccc(C(=O)N3CCOCC3)cc2)n1
- Potency [1]: inactive
- Potency [2]: 13.2 µM (active)
- Potency [4]: 23.5 µM (active)
- Potency [15]: 14.8 µM (active)
- Potency [6]: 16.6 µM (active)
- Potency [7]: 23.5 µM (active)
- Potency [8]: 5.26 µM (active)
- Potency [12]: 16.6 µM (active)
- Potency [19]: 26.4 µM (active)
- Potency [18]: inactive
- Potency [13]: 20.9 µM (active)
- Potency [10]: 20.9 µM (active)

SMILES: COc1cc(NC(=O)c2ccc(-c3ccc(Cl)cc3)o2)cc(OC)c1
- Potency [1]: 14.8 µM (active)
- Potency [2]: 11.8 µM (active)
- Potency [4]: 8.33 µM (active)
- Potency [5]: 2.96 µM (active)
- Potency [6]: 2.96 µM (active)
- Potency [8]: 20.9 µM (active)
- Potency [12]: inactive
- Potency [13]: 2.64 µM (active)
- Potency [9]: 1.05 µM (active)
- Potency [10]: inactive
- Potency [17]: inactive

SMILES: CC(=O)N(C)C1(c2ccccc2)CCN(CCC[C@]2(c3ccc(Cl)c(Cl)c3)CCCN(C(=O)c3ccccc3)C2)CC1
- Potency [1]: 16.6 µM (active)
- Potency [2]: 20.9 µM (active)
- Potency [4]: 10.5 µM (active)
- Potency [15]: 18.7 µM (active)
- Potency [5]: 20.9 µM (active)
- Potency [6]: 16.6 µM (active)
- Potency [11]: 23.5 µM (active)
- Potency [7]: 20.9 µM (active)
- Potency [8]: 7.43 µM (active)
- Potency [16]: 4.69 µM (active)
- Potency [12]: 20.9 µM (active)
- Potency [18]: 23.5 µM (active)
- Potency [13]: 11.8 µM (active)
- Potency [14]: 26.4 µM (active)
- Potency [9]: 20.9 µM (active)
- Potency [10]: 23.5 µM (active)
- Potency [17]: 26.4 µM (active)

— PubChem BioAssay (NCATS)
